Several values for one entry are separate records, joined by “and”; a condition that tells them apart may be missing. Equal entries are not always repeated. Screen size: about 350,000 compounds; about 31,000 (8.9%) were called active. Where a call stands in place of a potency, no number is given. Roughly 15% stayed inconclusive and do not appear here. This is one part of a sample in which actives are shown more often than they occur. The call rests on the fitted dose curve; in most records, active means well fitted inhibition curve with a large enough effect; inconclusive means small, poorly fitted or top-dose-only effect; inactive means no such curve, though single readings can be large or run the other way. Some compounds were tested as several samples or in several runs, with calls that do not always agree.
Molecular target: Histone-lysine N-methyltransferase EHMT2 (Homo sapiens) (UniProt Q96KQ7)
Sequence (Q96KQ7 913-1193 limits assumed): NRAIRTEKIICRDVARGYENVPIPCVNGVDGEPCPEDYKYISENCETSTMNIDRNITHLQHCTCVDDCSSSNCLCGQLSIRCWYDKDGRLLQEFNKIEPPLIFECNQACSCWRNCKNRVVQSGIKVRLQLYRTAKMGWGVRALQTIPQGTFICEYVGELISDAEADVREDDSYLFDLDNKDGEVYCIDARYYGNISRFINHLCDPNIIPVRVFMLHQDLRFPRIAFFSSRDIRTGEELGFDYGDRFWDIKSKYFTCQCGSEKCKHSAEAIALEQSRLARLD
Assay: qHTS Assay for Inhibitors of Histone Lysine Methyltransferase G9a; further: nearly all actives have a fitted effect of over 75% in size
Settings: G9a H3K9 monomethylation, AlphaScreen, 2 h; series mostly up to 59 µM
Summary of the method: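 G9a (20 nM) preincubated 15 min RT with compounds, then 500 nM biotinylated H3K9 peptide and 20 uM SAM added; 2 h RT reaction. Monomethyl-H3K9 product detected by AlphaScreen with anti-H3K9me1 antibody, streptavidin donor and anti-rabbit IgG acceptor beads.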
Potency means the concentration at half of the fitted maximal effect.

Row | Compound | Potency | activity, negative = inhibition
1 | COc1ccc(N(CC(=O)NCCc2ccc(Cl)cc2)S(=O)(=O)c2c(C)nn(C)c2C)cc1 | inactive | –
2 | CN1CCN(C(=O)CCc2nc(-c3ccc(Cl)cc3)no2)CC1 | inactive | –
3 | Cc1ccccc1NC(=O)Cn1cc(C(=O)c2cccs2)c2ccccc21 | inactive | –
4 | O=C(CN1CCOCC1)Nc1ccc(NC(=O)CN2CCOCC2)c(Cl)c1 | inactive | –
5 | COc1ccc(NC(=O)CCCN2C(=O)CCn3nc(-c4cn(C)c5ccccc45)cc32)cc1OC | inactive | –
6 | S=C(NCc1ccc2c(c1)OCO2)NCc1ccco1 | 31.6 µM (active) | –
7 | COc1ccc(NC(=O)CSc2nc3ccccc3[nH]2)cc1 | inactive | –
8 | Cc1cc2c(cc3c(SCc4cccc(Cl)c4)nnc(C)n32)o1 | 7.08 µM (active) | –
9 | CCOC(=O)C1CCN(S(=O)(=O)c2ccc3c(c2)N(C)C(=O)CC(=O)N3C)CC1 | inactive and 79.4 µM (active) | –
10 | Clc1ccc(-n2nnnc2CN2CCCCC2)cc1Cl | inactive | –
11 | Cc1ccc(OCc2n[nH]c(=S)n2-c2ccc(C)cc2)cc1 | – | 18.9% [at 102 µM] (inactive)
12 | CC(C)c1nc(SCC(=O)Nc2cccc(C(=O)O)c2)c2c3c(sc2n1)CCCC3 | inactive | –
13 | Cc1ccc(C(=O)/C=C/c2c(C)nn(-c3ccccc3)c2Cl)cc1 | inactive | –
14 | O=C(/C=C/Nc1ccccc1OC(F)(F)F)C(F)(F)F | inactive | –
15 | CC(C)C(=O)Nc1nc2c(s1)CC(C(C)(C)C)CC2 (configuration not stated) | inactive | –
16 | Cc1nc(-c2ccccc2)sc1-c1nc(-c2ccccc2)ncc1S(=O)(=O)c1ccccc1 | inactive | –
17 | O=C(NCc1ccco1)C1(c2ccc(Cl)cc2)CCCC1 | inactive | –
18 | NC(=O)C[C@@H]1NC(=O)CNC(=O)c2cc([N+](=O)[O-])cc(I)c2NCCC(C(N)=O)NC1=O (some centres not stated) | 11.2 µM (active) | –
19 | CC(C)(C)c1ccc(C(=O)NCCn2c(N)c(C#N)c3nc4ccccc4nc32)cc1 | inactive | –
20 | O=C(CN1C(=O)COc2ccc(Cl)cc21)Nc1ccc(N2CCOCC2)cc1 | – | -10.1% [at 102 µM] (inactive)
21 | O=C(Nc1ccccc1Br)c1cc(CN2CCCC2)on1 | inactive | –
22 | Cc1onc(-c2ccccc2)c1C(=O)NNC(=S)NC(=O)c1ccc(F)cc1 | 31.6 µM (active) | –
23 | COc1ccc(-c2cc(C(=O)N(C)CC(=O)Nc3ccccc3Cl)c3ccccc3n2)cc1OC | inactive | –

Row | Compound | Potency | activity, negative = inhibition
24 | CCOC(=O)C1(Cc2ccccc2C)CCCN(C(=O)c2ccc(COC)o2)C1 (configuration not stated) | inactive | –
25 | O=C(CSc1nc2ccc(Nc3nc(N4CCOCC4)nc(N4CCOCC4)n3)cc2s1)NCc1ccco1 | inactive | –
26 | Clc1cccc(N=C2NN=C(c3ccc4c(c3)OCCO4)CS2)c1 | 14.1 µM (active) | –
27 | CC(C)COc1ccc(C(=O)OCC(=O)NCCC2=CCCCC2)cc1 | inactive | –
28 | COc1cccc(CNCCSc2nnnn2C)c1OCc1ccccc1Cl | inactive | –
29 | COc1ccc2c(c1)c(=O)c(C(=O)c1ccccc1)cn2CC(=O)Nc1ccc2c(c1)OCCO2 | inactive | –
30 | COc1ccccc1N1CCN(C(=O)C2Cc3ccccc3CN2C(=O)c2ccco2)CC1 (configuration not stated) | inactive | –
31 | O=C1c2ccccc2NC(c2ccccn2)N1NS(=O)(=O)c1ccccc1 (configuration not stated) | inactive | –
32 | COc1ccc(C2C3=C(CCCC3=O)N(CC(=O)O)C3=C2C(=O)CCC3)cc1 | inactive | –
33 | CC(C)OC(=O)c1ccc(COc2ccc3ccc(=O)oc3c2)o1 | – | 14.1% [at 102 µM] (inactive)
34 | CCn1c(COc2cccc(OC)c2)nnc1SCC(=O)N1CCOCC1 | – | 8.24% [at 102 µM] (inactive)
35 | Cc1cc(=O)[nH]c(SCc2cc(Cl)ccc2OC(F)F)n1 | – | -5.52% [at 102 µM] (inactive)
36 | CC1CN(C(=O)c2ccccc2NS(=O)(=O)c2cccc([N+](=O)[O-])c2)CC(C)O1 (configuration not stated) | inactive | –
37 | COc1ccccc1N1CCN(S(=O)(=O)c2ccc(Cl)cc2)CC1 | inactive | –
38 | CCOCCCNC(=O)C(NC(=O)CNC(=O)c1ccccc1)c1ccc(C)cc1 (configuration not stated) | inactive | –
39 | COc1ccc(OC)c(CNC(=O)CN2C(=O)CCn3nc(-c4cn(C)c5ccccc45)cc32)c1 | inactive | –
40 | CN(C)c1ccc(C2Nc3ccccc3C(=O)N2NS(=O)(=O)c2ccccc2)cc1 (configuration not stated) | 39.8 µM (active) | –
41 | COc1ccc(NC(=S)NCCN2CCC(C)CC2)cc1 | inactive | –
42 | CC(=O)NC(CC(=O)Nc1cccc(S(=O)(=O)N2CCCC2)c1)c1ccccc1 (configuration not stated) | inactive | –
43 | COc1ccc(-n2nc(C(=O)NCC(=O)N3CCN(c4ccccc4OC)CC3)c3ccccc3c2=O)c(OC)c1 | inactive | –
44 | O=C(NCCC1CCCCN1S(=O)(=O)c1ccc(F)cc1)C(=O)NC1CC1 (configuration not stated) | – | 16.1% [at 0.501 µM] (inactive)
45 | Cn1c(=O)oc2cc(S(=O)(=O)CCC(=O)NCCc3ccc(Cl)cc3)ccc21 | inactive | –
46 | COC(=O)c1cc(Cl)c(NC(=O)c2ccco2)cc1OC | inactive | –

Row | Compound | Potency | activity, negative = inhibition
47 | O=C(NC1CCN(Cc2ccccc2)CC1)c1ccc(Cn2c(=O)c3ccccc3n(Cc3cccc(F)c3)c2=O)cc1 | inactive | –
48 | O=C(O)c1ccccc1C(=O)NC1=NN(c2ccccc2)CC1 | 39.8 µM (active) | –
49 | COc1cccc(CNC(=O)C2CCC(CNS(=O)(=O)c3cccs3)CC2)c1 (configuration not stated) | inactive | –
50 | Cc1cc(C(=O)NNC(=O)c2cccc(S(=O)(=O)N3CCOCC3)c2)c2ccccc2n1 | inactive | –
51 | CCn1c2ccccc2c2nnc(N3CCN(c4cc(C)ccc4C)CC3)nc21 | inactive | –
52 | O=C(NNC(=S)Nc1ccccc1)c1cccc(S(=O)(=O)N2CCOCC2)c1 | 31.6 µM (active) | –
53 | Nc1ncnc2c1c(I)cn2[C@@H]1C[C@H](N)[C@@H](O)[C@H]1O | 6.7 µM (active) | –
54 | COc1ccccc1CN1CCN(Cc2cc(OC)c(OC)cc2OC)CC1 | 8.91 µM (active) | –
55 | COc1ccc(-c2cc(C(=O)NCc3cc(OC)c(OC)c(OC)c3)[nH]n2)cc1 | inactive | –
56 | O=C(CSc1nc(=O)n2ccccc2n1)Nc1ccc2c(c1)OCCO2 | inactive | –
57 | Cc1cccc(-n2ccnc2SCC(=O)Nc2cccc3ccccc23)c1C | 12.6 µM (active) | –
58 | O=C(CCc1ccccc1)NCc1ccc2c(c1)CCN2C(=O)c1ccccc1 | inactive | –
59 | CC(NS(=O)(=O)c1ccc(Cl)cc1)C(=O)Nc1ccc2c(c1)OCCO2 (configuration not stated) | inactive | –
60 | Cc1cccn2c(=O)c3cc(C(=O)NC(C)c4ccccc4)c(=N)n(CCCO)c3nc12 (configuration not stated) | inactive | –
61 | COc1ccccc1CNC(=O)NCc1noc2ccc(C)cc12 | inactive | –
62 | C=CCC1(C#N)C(=S)NC(C)=C(C(=O)OCC)C1c1ccccc1 (configuration not stated) | inactive | –
63 | CCN(CC)S(=O)(=O)c1cc([N+](=O)[O-])ccc1NNC(=O)Nc1ccccc1 | 15.8 µM (active) | –
64 | COc1ccc(CNC(=O)COCc2cc(-c3cccs3)on2)cc1OC | inactive | –
65 | Cc1ccc(C(=O)N/C(=C/c2ccco2)C(=O)NCCc2c[nH]c3ccccc23)cc1C | inactive | –
66 | CCn1c(-c2ccncc2)n[nH]c1=S | inactive | –
67 | Cc1ccc(N=C2NC(=O)/C(=C/C=C/c3ccco3)S2)cc1C | 10 µM (active) | –
